Sampled rows, rich in hits. Any-hit rate of the full collection: about 21%.
Pf growth 48h – P. falciparum growth inhibition at 48 hours (one generation); hit rate 5.9% among 310,000; P. falciparum luciferase growth in erythrocytes, 48 h; Potency, µM (highest dose often 28.7 µM), for inactives: top-dose activity change, negative = inhibition, most hits filed as inhibitors; further: potency means the concentration at half of the fitted maximal effect; on the % scale 0 is the no-effect control and ±100 the full control effect
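Firefly luciferase activity from engineered P. falciparum reports growth; inhibitors lower the luminescent signal. Cultures contained 2% hematocrit erythrocytes at 0.1% final parasitemia.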
CHX counter – affects cycloheximide protein synthesis inhibition readout, counter-screen. max response, %. cell reporter, cycloheximide protein synthesis inhibition counterscreen. AID 2314. hit rate 12% among 300,000; in the data active means max response mostly above about 13%, no sharp cut-off; inactive means mostly below about 14%; further: read at 38.3 µM for the half of the compounds with a filed dose; 0% is about no effect
SARS PLP yeast – SARS-CoV PLP inhibition in yeast; S. cerevisiae expressing SARS-CoV PLpro, growth rescue; Potency, µM (series often up to 32.9 µM), for the others: top-dose activity, positive = growth rescue, hits mostly activators; hit rate 0.19% among 330,000; AID 485353; calls by dose curve; further: potency means the concentration at half of the fitted maximal effect; 0% is about no effect; nearly all actives have a fitted effect of over 55% in size
NS1 inh – inhibitors of influenza NS1 protein function. Potency, µM (doses to about 46.1 µM), inactives show at the top dose activity, positive = more growth. hit rate 0.4% among 270,000. AID 2326; calls by dose curve; further: potency means the concentration at half of the fitted maximal effect; actives are rising curves; nearly all actives have a fitted effect of over 50% in size
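Compounds were scored for reversing the slow growth caused by influenza A NS1 in S. cerevisiae, measured by optical density at 600 nm. Assay medium contained 2% galactose at pH 6.0; NS1-free yeast of the same strain were the positive control.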
Shiga toxin inh – Shiga toxin inhibition; Vero cells, Shiga toxin protein synthesis inhibition reporter; inhibition, % at 38.7 µM; hit rate 9.2% among 290,000; in the data active means inhibition mostly above about 28%, no sharp cut-off; inactive means mostly below about 43%; further: 0% is about no effect
Pf growth 96h – P. falciparum growth inhibition at 96 hour, primary screen for plastid delayed-death inhibitors. Potency, µM (doses to about 28.7 µM), without a hit: top-dose activity change, negative = inhibition, hits mostly inhibitors. P. falciparum luciferase reporter growth, 96 h. hit rate 6.9% among 320,000; further: potency means the concentration at half of the fitted maximal effect; on the % scale 0 is the no-effect control and ±100 the full control effect
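Cell-based qHTS: luciferase-tagged P. falciparum in erythrocytes (2% hematocrit, 0.05% parasitemia final) incubated with compounds for 96 hours, 37 C, 5% CO2; luciferase detection reagent then added and luminescence measured.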
Active calls of the source: *; i = inactive; ? = inconclusive; · = not tested or not shown; [ ] = another dose, or the depositor's remark. Unless noted, the call rests on the fitted dose curve; in most records, active means well fitted inhibition curve with a large enough effect; inconclusive means small, poorly fitted or top-dose-only effect, or another doubt; inactive means no such curve, though single readings can be large or run the other way.

SMILES | Pf growth 48h | CHX counter | SARS PLP yeast | NS1 inh | Shiga toxin inh | Pf growth 96h
COc1cc2c(C(=O)NCc3ccccn3)cn(CC(C)C)c(=O)c2cc1OC | -9% | -5 | 0% | ? | -6 | 13µM*
Cc1ccc(-c2cn3c(n2)CCCC3)cc1 | 17% | 20 | -2% | 0% | 49 | 32%[5.75 µM]
COc1ccccc1Sc1ccccc1/C=N/NC(N)=O | -15% | -2 | 0% | · | -6 | ?
CN(C)C(=S)SC(=S)N(C)C | 5.4µM* | 24 | · | · | 23 | 3.4µM*
COc1cc(C(=O)Nc2c(C(=O)O)[nH]c3ccc(Br)cc23)cc(OC)c1OC | ? | 5 | 0% | 9% | -5 | 31%
C/C(=C\c1ccc2c(c1)OCO2)C(=O)c1c(C)cc(C)[nH]c1=O | 7% | -1 | 0% | 6% | -11 | ?
CCOc1ccc(N/C=C/C(=O)c2ccccc2)c([N+](=O)[O-])c1 | -49% | 59* | -45% | -13% | 46* | ?
CCN1CCN(C(=O)CCc2nnc(CCc3c[nH]c4ccccc34)o2)[C@@H](C)C1=O | 4% | 14 | -4% | 4% | -6 | ?
CCOC(=O)CC1COc2ccccc2N1C(=O)c1cccc([N+](=O)[O-])c1 (configuration not stated) | 6%[0.00184 µM] | -3 | -1% | -2% | -7 | 17%
CCc1ccc(NC(=O)c2sc3nc4n(c(=O)c3c2C)CCC4)cc1 | -1% | 29* | -10% | -14% | 36* | ?
Cn1c(=O)c2c(nc(N3CCCCC3)n2CC(O)COc2ccccc2)n(C)c1=O (configuration not stated) | 0% | -4 | 9% | -2% | -12 | ?
CCOc1ccc2[nH]cc(C(=O)NCc3ccccc3)c(=O)c2c1 | 9% | 9 | 11% | 15% | -5 | ?
Cc1cc(C(=O)NCCCN2CCCC2=O)cs1 | 25% | 4 | 0% | -3% | 6 | ·
CN(CC(=O)O/N=C(\N)c1ccccn1)S(=O)(=O)c1ccc(Br)cc1 | 15% | 6 | -6% | -18% | 9 | 9%
Cc1ccc(OCCNC(=O)c2cccc(C)c2)cc1 | -17% | 10 | -8% | -15% | 8 | ?
O=C(NCc1ccc(F)c(F)c1)C1CCC(=O)N(CC2CCCCC2)C1 (configuration not stated) | 0% | 8 | -2% | 10% | -24 | 13µM*
Cc1ccc(C)c(S(=O)(=O)NCCN2CCOCC2)c1 | 10% | -1 | 1% | 2% | 0 | 38%
C=CCn1c(-c2cccs2)nc2nc3ccccc3nc21 | 19% | 30* | -4% | -71% | 45* | ·
c1ccc(-c2cncnc2)cc1 | 25% | · | -24% | · | · | 16%
CC(C)(C)C1CCC(=NNC(=O)CC(=O)NCc2ccccc2)CC1 (configuration not stated) | 10% | -3 | -19% | -1% | -3 | 2.1µM*
COc1ccc(CNc2nnnn2C)c(OC)c1 | 33% | -2 | -2% | 3% | -7 | 233%
O=C(Oc1cccc2cccnc12)c1cccs1 | ? | 21* | -37% | -148% | 41 | ?
CN(Cc1ccccc1)C(=O)CN1C(=O)NC(C)(c2ccc(Cl)cc2)C1=O (configuration not stated) | -4% | -2 | 2% | -6% | 26 | 25%
COc1cc(CSc2nc(-c3ccccc3)cc(=O)[nH]2)cc(OC)c1 | 16% | 2 | 0% | 4% | -4 | 19%
CSc1nc(-c2cccs2)c(C#N)c(=O)[nH]1 | 33% | 8.9* | 1% | -2% | 26 | 26%
SMILES | Pf growth 48h | CHX counter | SARS PLP yeast | NS1 inh | Shiga toxin inh | Pf growth 96h
O=C(O)c1ccc(S(=O)(=O)N(CCc2ccccc2)Cc2ccc(Cl)cc2)cc1 | -6% | -1 | -1% | 13% | · | -15%
O=C(NCCSc1ccccc1)c1cccnc1 | 84% | 49* | 11% | -1% | 83* | -2%
CCOC(=O)C(C)On1c(-c2ccccc2)nc2ccc([N+](=O)[O-])cc21 (configuration not stated) | 118% | 35* | -8% | -68% | 50* | ·
CC(C)n1cc(/C=N/NC(=O)COc2cccc3cccnc23)c2ccccc21 | ? | 6 | 10% | 11% | 2 | 8.3µM*
Cc1cccc(NC(=O)Cn2c(=O)n(CCC(=O)NC3CCCC3)c(=O)c3ccccc32)c1 | 4% | -4 | -4% | -5% | -1 | 2.1µM*
Cc1ccc(C)c(NC(=O)c2nc(-c3ccccc3)n(-c3ccccc3)n2)c1 | · | -1 | 7% | -4% | -10 | 9.3µM*
CC(NC(=S)Nc1ccc(Cl)cc1)C(c1ccccc1)N1CCOCC1 (configuration not stated) | ? | -2 | 14% | -33% | -10 | 10µM*
O=C(COc1ccc2c3c(c(=O)oc2c1)CCC3)NCc1cccnc1 | -22% | 1 | 1% | 3% | -5 | ?
Cc1ccc(NC(=O)CCNC(=O)Cn2cnc3ccccc3c2=O)cc1F | -4% | -4 | -9% | 5% | -5 | 9%
O=C(Nc1ccccc1F)c1ccc(OCc2ccccc2)cc1 | 55% | 49* | -8% | 4% | 86* | 13%
COc1ccc(-n2nc(C(=O)O)cc2-c2ccccc2)cc1 | 0% | -3 | 0% | -4% | -2 | 0%
Cc1cc(C)c2cc(CN(Cc3ccco3)C(=O)NCc3ccccc3)c(=O)[nH]c2c1 | 0% | 3 | 7% | ? | -9 | 15µM*
COc1ccc(O[C@H]2C=C[C@@H](c3ccccc3)O[C@@H]2COC(=O)CC/C(C)=N/O[C@@H](C)c2cc(-c3c(C)cc(C)cc3C)no2)cc1 | ? | -3 | 30% | 14% | -15 | 2.9µM*
Cc1ccc(NC(=O)COC(=O)C2CC3CCCC(C2)C3=O)c([N+](=O)[O-])c1 (configuration not stated) | 2% | · | 2% | · | · | 9%
O=C(CCS(=O)(=O)c1cccs1)N1CCCC1 | 44% | 18* | 0% | 6% | 63* | 21%
CC(=O)N/C(N)=N/c1nc2cc(C)ccc2o1 | 214% | 37* | 0% | 4% | 63* | 274%
CCN(CC)S(=O)(=O)c1ccc(NC(=O)c2ccccn2)cc1 | 57% | 30* | -12% | -8% | 96* | 27%
Cc1cc(O)c(C(C)C)cc1C1(c2cc(C(C)C)c(O)cc2C)OC(=O)c2ccccc21 | 2.1µM* | -3 | 2% | -8% | -14 | 1.2µM*
Nc1nonc1-n1nnc(C(=O)N/N=C/c2ccc(Br)cc2)c1-c1ccc2c(c1)OCO2 | 0.21µM* | -1 | 0% | 6% | -4 | 0.059µM*
CCOc1ccc(NC(=O)c2nsc(Cl)c2Cl)cc1 | 105% | 40* | -3% | -2% | 94* | 134%
CN(C)CC(=O)N1c2ccccc2CCc2ccc(NC(=O)c3ccc(N)cc3)cc21 | 5.9µM* | 4 | -4% | 15% | 4 | 65%
COc1ccc(C2CCCN2C(=S)Nc2ccccc2C)cc1OC (configuration not stated) | 9.3µM* | 3 | 4% | · | 0 | ?
CCc1ccc(NC(=O)NCCN2CCc3ccccc3C2)cc1 | 4% | 15 | 15% | -10% | 15 | 2.1µM*
